Laboratory results published in PubChem BioAssay AID2100 (National Center for Advancing Translational Sciences (NCATS), 2009).
The whole screen tested about 300,000 compounds, of which about 1,200 (0.4%) were called active. Another 3% or so got no clear call; they are omitted. Calls follow the shape of the dose curve; as a rule, active = well fitted inhibition curve with a large enough effect; inconclusive = small, poorly fitted or top-dose-only effect, or another doubt; inactive = no such curve, though single readings can be large or run the other way. Shown is part of a subset that was picked to be rich in actives.

Target: Lysosomal alpha-glucosidase (Homo sapiens) (UniProt P10253)
Assay: qHTS Assay for Inhibitors and Activators of Human alpha-Glucosidase Cleavage of Glycogen;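 also: the screen sought inhibitors and activators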
Conditions: recombinant GAA, glycogen substrate, Amplex Red glucose oxidase fluorescence; series mostly up to 76.3 µM
Method in brief: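 Natural-substrate format: glycogen cleavage by 4 nM human enzyme, glucose read by Amplex Red coupling (Ex 573, Em 610 nm). Normalized to enzyme and no-enzyme controls.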
Potency is read from the fitted curve at half-maximal effect.

Potency, active:
CCN1C(=O)c2cccc3c(N)ccc1c23 28.2 µM, CCOC(=O)c1c(/N=C/c2cc(C)ccc2O)sc2c1CCC2 10 µM, COc1cccc2c(N/N=C/c3ccco3)cc(C)nc12 8.84 µM, O=c1[nH]c(=S)[nH]c2[nH]c(=S)[nH]c12 39.8 µM, O=[N+]([O-])c1ccccc1Nc1ccc(O)cc1 10 µM, COc1ccc(OC)c(Nc2nc(-c3ccc(O)c(O)c3)cs2)c1 28.2 µM, O=C(NNS(=O)(=O)c1ccccc1C(F)(F)F)c1cc2ncc(C(F)(F)F)cc2s1 28.2 µM, O=[N+]([O-])c1ccc(N2CCN(c3ccc(O)cc3)CC2)c(Cl)c1 10 µM, COc1ccc(CNC(=O)c2ccc(NC(=O)N3CC4CCCN4c4ccccc43)cc2)cc1 (stereo unspecified) 17.8 µM, Cc1cc2cc3c(N)[nH]nc3nc2cc1C 8.91 µM, O=C(O)/C=C/C(=O)NNc1ccc([N+](=O)[O-])cc1 14 µM

Potency, inactive:
Cc1cccc(OCC(=O)N(Cc2ccc(C(C)C)cc2)Cc2ccco2)c1C, CCOc1ccc(N/C=C/C(=O)c2ccccc2)cc1, Cc1c(C)c(C)c2[nH]c(=S)[nH]c2c1C, CCOC(=O)COc1cc(O)c2c(=O)cc(-c3ccccc3)oc2c1, COc1ccc2c(c1)Cc1sc(NC(=O)c3ccccc3Br)nc1-2, O=C(CSCc1cnn(-c2ccccc2)c1-n1cccc1)NCc1ccccc1Br, COc1ccc(C(=O)NN(C)c2nc(-c3ccccc3)cc(C)c2S(C)(=O)=O)cc1, Cn1sc(NC(=O)c2ccccc2)nc1=O, COc1cc(Cl)c(NC(=O)CC(C)S(=O)(=O)c2cc3c(cc2C)NC(=O)CO3)c(OC)c1 (stereo unspecified), Cc1cccc(NC(=O)N2CCC(CN3CCc4ccccc4C3)CC2)c1C, COc1ccc(N2CCN(c3cc(C)nc4nncn34)CC2)cc1, CCN(CC)c1ccc([N+](=O)[O-])cc1C(=O)O, COc1ccc(NC(=O)NC(C)c2c(-n3cccc3)sc(C)c2C)cc1OC (stereo unspecified), Cc1ccc(S(=O)(=O)CC(=O)Nc2c(C)n(C)n(-c3ccccc3)c2=O)cc1, CCc1ccc(NC(=O)Cn2c(=O)n(CCC(=O)NCc3ccc4c(c3)OCO4)c(=O)c3ccccc32)cc1, Cc1nnc(NCc2ccccc2)c2c1nnn2Cc1ccc(F)cc1, CC1=C(C(=O)OCc2ccc(C)cc2)C(c2ccccc2Cl)CC(=O)N1 (stereo unspecified), CCOc1ccc(-n2c(O)c(/C=N/c3ccnn3Cc3ccncc3)c3ccccc3c2=O)cc1, CCOc1ccc(-n2c(O)c(/C=N/Nc3nc(C)cc(C)n3)c3ccccc3c2=O)cc1, O=C(O)c1ccccc1C(=O)Nc1ccccc1[N+](=O)[O-], O=[N+]([O-])c1ccc(O)c(/C=N/Nc2ccccc2[N+](=O)[O-])c1, O=S(=O)(c1ccc(Br)cc1)c1nnn2c1nc(N1CCOCC1)c1sccc12, CC(NC(=O)CCc1cn(Cc2ccccc2Cl)c2ccccc12)c1ccccc1 (stereo unspecified), COc1cc(SC)ccc1C(=O)Nc1nc(C)cs1, Cc1csc(NC(=O)Nc2ccccc2[N+](=O)[O-])n1, Cc1cc(NC(=O)C2CCC(CNS(=O)(=O)c3ccc(Br)s3)CC2)ccc1Br (stereo unspecified), Cc1cccc(NC(=O)c2cc3c(C)nn(-c4ccccc4)c3s2)c1, Nc1ccc(-c2nnc(-c3ccccc3)o2)cc1, CCOc1ccccc1C(=O)NC1(C(F)(F)F)NC(=O)N(CCc2ccc(OC)c(OC)c2)C1=O (stereo unspecified), C/C(=N\Nc1nc(Nc2ccccc2)nc(N2CCOCC2)n1)c1cccs1, Cc1nc2nc(NCc3cccc(Br)c3)[nH]n2c(=O)c1Cc1ccccc1, CC(Nc1ccc(-c2nc(-c3ccco3)no2)cc1[N+](=O)[O-])c1ccccc1 (stereo unspecified), CCC1CCCCN1S(=O)(=O)c1ccc(NC(=O)c2cc(=O)c3ccccc3o2)cc1 (stereo unspecified), Cc1ccc(-c2cc(N)n(Cc3cccc(Cl)c3)n2)cc1, C=CCNc1scc(-c2ccccc2)[n+]1CC=C, Cc1ccc(NC(=O)Nc2ccccc2)c(Br)c1, CCOc1ccc(C2CC(=O)c3c([nH]c(C(=O)OCc4ccccc4)c3C)C2)cc1 (stereo unspecified), COc1cccc(C(=O)NC(=O)Nc2ccc(-c3cc(C(F)(F)F)nn3-c3ccccc3)cc2)c1, CCN(CCCNC(=O)c1cc2cc3cc(OC)ccc3nc2s1)c1ccccc1, CC1CCN(c2nc3ccc(C(=O)N4CCN(c5ccccc5)CC4)cc3s2)CC1, Cc1cc(C)n2nc(C(=O)N3CCN(Cc4ccc5c(c4)OCO5)CC3)nc2n1, Cc1cc(C)n2nc(C(=O)NC(C)(C)C)nc2n1, Cc1c(C)c2ccc(OCC(=O)N3CCC(C(=O)O)CC3)c(C)c2oc1=O, CCCn1c2ccccc2c2cnn(CC(=O)NCC3CCN(Cc4ccc(C)cc4)CC3)c(=O)c21, O=c1c2ccccc2ncn1/N=C/c1ccccc1, Cc1[nH]n(-c2cccc(Cl)c2)c(=O)c1/C=N/n1c(C)nc2ccccc2c1=O, COc1ccc2c(c1)C(C)=CC(C)(C)N2C(=O)CNCc1ccc2c(c1)OCO2, CCC(C)NC(=O)C1c2ccccc2Oc2ccccc21 (stereo unspecified), COc1ccc(C)cc1Nc1nc(-c2c(C)[nH]c3ccccc23)cs1, Cc1cccc(OCCSc2nc3ccccc3n2CC(=O)N2CCCCC2)c1C
